# In the library only some 12% were active in any assay of this set; here they are far more common.
# USP30 inh – human USP30 deubiquitinase inhibition; inhibition, % at 25 µM; 5.3% of 47,000 active; Q70CQ3; purified USP30, Ub-rhodamine cleavage fluorescence
# USP28 inh – human USP28 deubiquitinase inhibition; purified USP28, Ub-rhodamine cleavage fluorescence, 30 min; inhibition, % at 25 µM; 3% of 47,000 active
# USP17 block – inhibitors of human USP17 deubiquitinase; 6.5% of 47,000 active; purified USP17, Ub-rhodamine cleavage fluorescence, 3 h; AID 1645855; inhibition, % at 50 µM
# OTUD3 inh – blocks human OTUD3 ubiquitin-rhodamine cleavage; inhibition, % at 25 µM; AID 1645858; purified OTUD3, Ub-rhodamine fluorescence, 2 h; 0.7% of 47,000 active; Q5T2D3
# An asterisk follows results filed as active; . = not tested or not shown. Cut-off read from the data, not from the text of the source: active = inhibition above about 30%; inactive = the rest.
SMILES,USP30 inh,USP28 inh,USP17 block,OTUD3 inh
COc1ccc(C)cc1NC(=O)Cc1csc(NC(=O)c2ccc(=O)[nH]c2)n1,-75.3,22.8,71.1*,10.2
c1cc(N2CCOCC2)ccc1-c1csc(-c2ccc3c(c2)OCCO3)n1,-34.9,12.2,39.8*,12.4
Cc1cc(O)cc(Oc2cc(C)cc(O)c2)c1,30.3*,18.7,4.0,3.4
Cc1ccc2nnc(-c3ccccc3)c(C(=O)N3CCN(c4ccccn4)CC3)c2c1,4.8,1.7,50.3*,0.5
COc1ccc(CNC(=O)C2(C)Oc3cccnc3N(C)C2=O)cc1 (stereo not drawn),-8.0,-0.3,.,-2.5
O=C1C(NS(=O)(=O)Cc2cccc(F)c2)CCN1c1ccccc1 (stereo not drawn),34.4*,19.0,43.8*,9.1
CC1CCN(S(=O)(=O)c2ccc3[nH]cc(C(=O)NCc4ccco4)c(=O)c3c2)CC1,14.6,20.4,54.7*,5.3
CN(C)S(=O)(=O)c1ccc(C(=O)Nc2sccc2C#N)cc1,-90.1,-23.0,-6.7,-20.5
CS(=O)(=O)N1CCN(c2ccc(NC(=O)COc3ccccc3)cc2)CC1,0.1,-8.8,-8.4,-8.1
CC1(C)Cc2c(sc3nc(SCc4ccccc4)nc(SCC(=O)Nc4ccccc4)c23)CO1,3.7,-2.2,-7.4,-0.2
C[C@@H]1CCC2[C@](C)(CO)[C@@H](O)CC[C@]2(C)[C@@]12CCC1(COC(=O)C1)O2 (stereo partly drawn),8.2,-4.7,2.2,-2.2
COC(=O)c1ccc(NC(=O)CCC(=O)OCC(=O)c2cccc([N+](=O)[O-])c2)cc1,1.1,0.0,2.9,-0.3
COC(=O)c1cn(CC(=O)N2CCCc3ccccc32)c2ccccc12,17.4,11.9,40.7*,16.4
N#Cc1ccc(OCC(=O)Nc2ccccc2Oc2ccccc2)cc1,-9.5,-0.2,10.9,0.1
O=C(CSc1nnc2ccccn12)Nc1ccc2[nH]c(=O)[nH]c2c1,-123.3,-11.0,5.7,-27.3
O=C(O)c1ccccc1C(=O)N1CCN(c2ccc(C(F)(F)F)cn2)CC1,31.9*,2.9,19.0,8.9
COc1ccc(C(=O)NC2(Cc3ccccc3)N=C3C(C)=CC=CN3C2=O)cc1 (stereo not drawn),8.8,11.6,18.6,15.7
O=C1C/C(=C\c2ccc3c(c2)OCO3)Cc2ccccc21,8.7,30.4*,22.6,11.5
O=C1C=C(O)c2c(O)cc(O)cc2C1=O,99.6*,98.9*,99.4*,98.8*
COc1ccc(OC)c(NC(=O)C2Oc3ccccc3NC2=O)c1 (stereo not drawn),-0.3,51.0*,-11.4,-8.3
COc1ccc(NC(=O)c2cnn(-c3ccc(F)cc3)c2C)cc1,-14.7,18.0,18.8,-0.2
COCCNC(=O)C1CCN(S(=O)(=O)c2ccc3c(c2)CCCC3)CC1,-1.7,-9.2,-14.3,-5.0
O=C(Cc1ccccc1)NCCc1ccccc1,-52.7,-7.1,-1.4,-9.2
CCOc1ccc2nc(SCc3cn4cc(Cl)ccc4n3)[nH]c2c1,21.2,40.8*,9.5,1.7
Cc1ccc(NC(=O)c2nnn(-c3cccc(F)c3)c2C)cc1C,11.8,20.4,13.4,10.8
SMILES,USP30 inh,USP28 inh,USP17 block,OTUD3 inh
Cc1cc(C)cc(N(CCC(=O)Nc2ccc(N3CCOCC3)cc2)S(=O)(=O)c2ccc(Cl)cc2)c1,41.1*,13.3,32.1*,34.7*
COc1ccc(NC(=O)CC(=O)c2ccc([N+](=O)[O-])cc2)cc1S(=O)(=O)Nc1ccc(Br)cc1,59.9*,42.4*,33.9*,23.2
CN(C)C(=O)[C@H]1C[C@@H]2CN(C(=O)NCC3CCCCC3)C[C@H]1O2,24.6,15.5,8.0,11.2
COc1ccccc1C1C2=C(NCCN=C2c2ccccc2)C(=O)N1c1ccccc1 (stereo not drawn),-6.1,3.7,-7.0,0.1
CCOc1ccc(-n2ccnc(SCC(=O)Nc3ccccc3Cl)c2=O)cc1,-37.3,13.5,30.0*,3.0
O=C(CCc1nc(CSc2nnc(-c3ccccc3)o2)no1)Nc1ccc(F)cc1,-112.6,-37.8,-38.5,-21.0
O=C(CSc1nc2ccsc2c(=O)n1Cc1ccccc1)Nc1ccccc1C(F)(F)F,.,.,55.1*,1.7
CCN1CCCC1CN(Cc1cc2cc(OC)ccc2[nH]c1=O)C(=O)Nc1ccccc1Cl (stereo not drawn),-54.1,-29.6,49.5*,-16.4
CCn1c(=O)c2ccccc2n(Cc2nc(-c3ccccc3OC)no2)c1=O,5.7,1.4,56.3*,5.9
